Screening data: PubChem, Johns Hopkins Ion Channel Center
Only some compounds are listed: those with a hit (about 3.5% of all), similar ones and a draw of the others.
TMEM16A inh = TMEM16A chloride channel inhibitors, primary screen, cell-based, HTS; Anoctamin-1 (Mus musculus), Q8BHY3; HEK293 TMEM16A/YFP iodide influx fluorescence, ionomycin; normalized B-score (activity score, 25-100; higher = stronger inhibition) at 10 µM; 310,000 tested, 1.2% active; AID 588511, 2011;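 active = ratio plate-corrected score three or more library SD toward inhibition, starting fluorescence score within five deviations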;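 note: score derived from kinetic fluorescence span divided by baseline fluorescence per well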
Target sequence (Q8BHY3 whole entry, looked up): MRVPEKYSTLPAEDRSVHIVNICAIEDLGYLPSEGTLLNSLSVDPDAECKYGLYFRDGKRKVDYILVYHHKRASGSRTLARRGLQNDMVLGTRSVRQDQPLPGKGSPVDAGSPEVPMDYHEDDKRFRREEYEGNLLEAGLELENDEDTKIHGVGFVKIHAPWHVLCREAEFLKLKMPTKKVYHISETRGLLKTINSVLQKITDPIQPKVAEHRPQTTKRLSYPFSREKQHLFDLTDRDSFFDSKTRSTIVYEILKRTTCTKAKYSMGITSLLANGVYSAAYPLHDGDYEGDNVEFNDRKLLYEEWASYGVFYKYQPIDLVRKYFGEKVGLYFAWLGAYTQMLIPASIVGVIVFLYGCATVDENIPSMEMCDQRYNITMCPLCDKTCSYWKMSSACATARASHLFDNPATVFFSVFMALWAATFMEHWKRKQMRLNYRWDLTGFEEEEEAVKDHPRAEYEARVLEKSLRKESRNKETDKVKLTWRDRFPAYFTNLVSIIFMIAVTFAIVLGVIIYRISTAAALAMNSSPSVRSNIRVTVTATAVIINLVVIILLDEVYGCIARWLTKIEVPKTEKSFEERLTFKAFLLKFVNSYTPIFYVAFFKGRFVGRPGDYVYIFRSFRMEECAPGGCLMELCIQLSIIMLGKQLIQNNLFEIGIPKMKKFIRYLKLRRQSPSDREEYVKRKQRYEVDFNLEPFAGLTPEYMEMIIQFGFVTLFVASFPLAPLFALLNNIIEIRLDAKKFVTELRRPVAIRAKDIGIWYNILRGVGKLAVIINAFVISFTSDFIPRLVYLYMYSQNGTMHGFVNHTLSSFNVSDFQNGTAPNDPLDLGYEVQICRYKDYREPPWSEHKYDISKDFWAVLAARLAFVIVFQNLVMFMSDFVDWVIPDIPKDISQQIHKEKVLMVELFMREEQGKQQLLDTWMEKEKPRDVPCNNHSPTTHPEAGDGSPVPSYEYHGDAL
TMEM16A act = TMEM16A chloride channel activators or potentiators, primary screen, cell-based, HTS; Anoctamin-1 (Mus musculus), Q8BHY3; HEK293 TMEM16A/YFP-H148Q/I152L, iodide quench fluorescence; stronger effect = lower value; B-score at 10 µM; 340,000 tested, 0.3% active;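 active = fluorescence-ratio B-score plate-corrected deviation score at least 3 library SD below zero, with starting fluorescence score within 5 deviations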;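 note: channel opened by trigger with iodide after compound preincubation; score built on the fluorescence ratio of max minus min over baseline; more negative score means more quench and so TMEM16A activation or potentiation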
Kir21 inh = inhibitors of mouse Kir2.1 inward-rectifier potassium channel. Inward rectifier potassium channel 2 (Mus musculus), P35561. HEK293-Kir2.1, FluxOR thallium flux fluorescence; stronger effect = lower value. B-score at 10 µM. 310,000 tested, 0.85% active;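 active = fluorescence ratio B-score at or below minus 3 SD of library scores, with starting-brightness B-score within 2 SD, cut at about -4.2 in these data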;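 note: channel flux triggered by added potassium and thallium sulfate stimulus; B-score of peak minus minimum fluorescence over baseline after thallium stimulus; more negative B-score means stronger Kir2.1 block with less thallium influx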
KCNK9 block = KCNK9 potassium channel inhibitors, primary screen, HEK293 cells, thallium flux | Potassium channel subfamily K member 9 (Homo sapiens), Q9NPC2 | FluxOR thallium flux fluorescence; stronger effect = lower value | 310,000 tested, 1.2% active | B-score at 10 µM;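 active = ratio B-score over 3 SD below the library mean, with starting fluorescence within 5 SD of its mean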;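 note: negative B-score means less thallium flux so channel inhibition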
KCNK3 block = human KCNK3 channel inhibitors, primary screen, CHO cells, FluxOR thallium flux, B-score. Potassium channel subfamily K member 3 (Homo sapiens), O14649. FluxOR fluorescence; stronger effect = lower value. B-score at 10 µM. 340,000 tested, 0.84% active;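 active = B-score under library mean minus 4 SD, starting fluorescence ratio at most library mean plus 5 SD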;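 note: more negative B-score means stronger inhibition of thallium flux through KCNK3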
KCNK9 block conf = KCNK9 potassium channel inhibitors, confirmation, HEK293 cells, thallium flux, duplicate | shares compounds with KCNK9 block | FluxOR thallium flux fluorescence | inhibition, % at 10 µM | 4,900 tested, 43% active | AID 492992, 2010;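 active = thallium signal inhibited by more than 5 SD of the compound-free buffer control wells, on both duplicate plates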
Kir21 sel = mouse Kir2.1 channel inhibition, confirmation, selectivity assay for KCNK9 modulator project, cell-based, HEK293, thallium flux; 4,900 tested, 4% active; inhibition, % at 10 µM; shares compounds with KCNK9 block; Kir2.1 cells, FluxOR thallium flux fluorescence; AID 492993, 2010;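 active = thallium signal drop more than 5 SD beyond the mean of the no-compound control wells, seen in both duplicate plates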;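 note: signal is fluorescence rise after thallium addition divided by baseline fluorescence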
KCNK9 uninduced = thallium flux in non-induced HEK293 cells, confirmation, counter-screen for KCNK9 inhibitor project, cell-based, second counter screen, non-induced KCNK9-HEK293; shares compounds with KCNK9 block; 4,900 tested, 40% active; inhibition, % at 10 µM; FluxOR thallium flux; AID 492997, 2010;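 active = thallium signal drop beyond 5 SD of the untreated control mean, on both duplicate plates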
TMEM16A reconf = TMEM16A chloride channel inhibitors, confirmation, cell-based, re-confirmation; inhibition, % at 10 µM; 2,300 tested, 39% active; shares compounds with TMEM16A inh; HEK293 TMEM16A/YFP-H148Q, iodide quench fluorescence; ionomycin added to raise cell calcium;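 active = mean duplicate percent inhibition, scaled so buffer wells are 0 and the reference blocker 100, over three buffer SD above buffer mean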
HEK293 Ca mobil = calcium mobilization in TMEM16A/YFP HEK293 cells, confirmation, counter-screen for TMEM16A inhibitor project; shares compounds with TMEM16A inh; Fluo4 calcium mobilization; calcium response (% of ionomycin), % at 10 µM; 2,300 tested, 2% active; AID 652231, 2013;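 active = duplicate-averaged calcium signal over 20% of the ionomycin maximum, relative to buffer baseline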;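 note: each well's signal is peak minus trough fluorescence divided by its pre-addition baseline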
Parental YFP cnt = iodide YFP quench changes in parental YFP-HEK293, counter-screen for TMEM16A inhibitor project, cell-based; shares compounds with TMEM16A inh; ionomycin; YFP ratio F(max-min)/F0 at 10 µM; 2,300 tested, under 10 active; AID 652233, 2013;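 active = yellow fluorescent protein signal ratio exceeding the buffer control mean by over 5 SD of those controls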;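 note: ratio is mean of duplicate wells from kinetic YFP trace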
ClC-1 inh = ClC-1 chloride channel inhibition, selectivity assay for TMEM16A inhibitor project, cell-based, voltage-dependent ClC-1. CHO ClC-1-YFP, iodide influx fluorescence quench; iodide control reads 0, buffer control 100. AID 652236, 2013. shares compounds with TMEM16A inh. 2,300 tested, under 10 active. ratio percent, % at 10 µM;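 active = duplicate-mean ratio percent above the mean of iodide-only control wells, which defines zero, plus 5 of their SD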;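 note: higher percent means stronger block of ClC-1 iodide influx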
KCNK3 confirm = retest of human KCNK3 channel inhibitors, confirmation, CHO cells, FluxOR thallium flux, triplicate; ratio percent of control, % at 10 µM; 2,400 tested, 99% active; shares compounds with KCNK3 block; AID 651638, 2012; FluxOR fluorescence; 0% buffer, 100% carvedilol maximal block;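 active = ratio percent of control, averaged over triplicates, above buffer control mean plus 5 SD, cut at about 64% in these data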;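 note: ratio is the fluorescence rise from min to max over baseline after thallium stimulus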
KCNK3 noninduced = thallium flux inhibition in non-induced cells, primary screen, counter-screen for KCNK3 inhibitor project, cell-based, non-induced KCNK3 line, FluxOR thallium, triplicate. shares compounds with KCNK3 block. non-induced KCNK3 parental cells; stronger effect = lower value. thallium flux ratio (lower = more inhibition) at 10 µM. 2,400 tested, 40% active. AID 651747, 2012;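 active = thallium flux ratio, averaged over three wells, more than 5 SD below the buffer control mean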;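 note: host cells are CHO cells without KCNK3 induction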
Numbers stand for hits; – = inactive; · = no result shown.

SMILES | TMEM16A inh | TMEM16A act | Kir21 inh | KCNK9 block | KCNK3 block | KCNK9 block conf | Kir21 sel | KCNK9 uninduced | KCNK3 confirm | KCNK3 noninduced | others
Cc1ccc(C2=NOC(=O)/C2=C\c2ccccc2)cc1 | – | – | – | – | – | · | · | · | · | ·
O=C(Nc1cccc([N+](=O)[O-])c1)c1ccc2ccccc2c1O | – | – | – | – | – | · | · | · | · | ·
COc1ccccc1C(=O)Nc1ccc(S(=O)(=O)N(C)c2ccccc2)cc1 | – | – | – | -9.13 | -9.27 | 48.5% | – | – | 106.0 | –
Cc1ccc(S(=O)(=O)N(C)C)cc1NC(=O)CSc1nnnn1-c1ccc(O)cc1 | – | – | – | -14 | -9.8 | 41.5% | – | 25.5% | 106.3 | –
COc1ccc(-c2nc3ccccn3c2NCc2ccc3c(c2)OCO3)cc1 | – | – | – | -9.56 | -9.71 | 47.5% | – | – | 109.7 | –
Cc1ccc([N+](=O)[O-])c(OCCN2CCNCC2)c1 | – | – | – | – | – | – | – | – | · | ·
COc1ccc(C(=O)c2cccc(C(=O)c3ccc(OC)c(C)c3)c2)cc1C | · | – | – | – | – | – | – | – | · | ·
Cc1cc(C(=O)N/N=C/c2ccc(-c3cccc(Br)c3)o2)n[nH]1 | – | – | – | -17.1 | -11.1 | 44.0% | – | – | 87.3 | –
CCOC(=O)NC(N(O)c1cccc(Cl)c1)C(Cl)(Cl)Cl (stereo not drawn) | – | – | – | -12.7 | -12.4 | 53.5% | – | 28.5% | 112.3 | –
CC(C)N(Cc1nc(-c2ccc(Cl)cc2)no1)C(=O)C(c1ccccc1)c1ccccc1 | – | – | – | -10.5 | -9.92 | 55.0% | – | 40.0% | 129.3 | 0.133
CCN(C(=O)CSc1nc2n[nH]c(C)c2c(=N)n1-c1ccc(Cl)c(C)c1)c1cccc(C)c1 | – | – | – | -21.2 | -12 | 68.5% | – | 40.0% | 96.7 | 0.13
O=C(Oc1ccc(C(=S)N2CCOCC2)cc1Br)c1cc(Cl)ccc1Cl | – | – | – | -13.7 | -9.41 | 48.5% | – | 35.0% | 99.0 | –
CN(C)S(=O)(=O)c1ccc(Cl)c(NC(=O)CSc2nnnn2-c2ccc(O)cc2)c1 | · | – | – | -12.5 | -9.02 | 50.5% | – | 27.5% | 95.7 | –
Cc1nonc1C(=O)N/N=C/c1ccc(O)c(O)c1 | – | – | – | – | – | · | · | · | · | ·
CCc1ccc(NC(=O)c2sccc2-n2cccc2)cc1 | – | – | – | -8.62 | -11.7 | 59.0% | – | 40.5% | 100.0 | 0.153
Cc1c(Cl)cccc1-n1nnnc1-c1cccs1 | – | – | – | -9.28 | -10.6 | 44.0% | – | 31.5% | 107.7 | –
CCOc1ccc(OCCSc2nnnn2C2CCCCC2)cc1 | – | – | – | -14.1 | -12.1 | 68.0% | – | 44.0% | 118.3 | 0.156
Cc1ccc2c(c1)N(C(=O)CCC(=O)NCC(C)c1ccccc1)CC(C)O2 (stereo not drawn) | – | – | – | – | – | · | · | · | · | ·
COc1ccc(-c2noc(CN(C(=O)c3ccc4c(c3)OCO4)C(C)C)n2)cc1 | – | – | – | – | – | · | · | · | · | ·
COc1cc(O)cc2c1[C@@H]1Oc3c(ccc(O)c3CC=C(C)C)[C@@H]1CO2 | 25 | – | -5.15 | -11.6 | – | 54.0% | – | – | 136.7 | 0.124 | TMEM16A reconf=29.5%;HEK293 Ca mobil=–;Parental YFP cnt=–;ClC-1 inh=–
Cc1cccc(NC2=NCC(=O)N2Cc2cccs2)c1 | – | – | – | – | – | · | · | · | · | ·
Cc1ccc(C23CC4CC(CC(C(=O)NN)(C4)C2)C3)cc1 | – | – | – | – | – | · | · | · | · | ·
Nc1ccccc1SC1CC(=O)N(c2ccccc2Cl)C1=O (stereo not drawn) | – | – | – | – | – | · | · | · | · | ·
Cc1cc(C)c(-c2csc(NC(=O)/C=C/c3cccs3)n2)c(C)c1 | – | – | – | – | – | – | – | – | · | ·
CCc1cc2c(CN(C)Cc3ccccc3F)cc(=O)oc2cc1O | – | – | -5.91 | -8.47 | -14.7 | 41.5% | – | – | 113.7 | 0.159
O=S(=O)(NC1CCCCC1N1CCN(c2cccc(Cl)c2)CC1)c1ccccc1 (stereo not drawn) | – | – | – | -13.4 | -10.3 | 57.0% | – | 41.5% | 107.3 | –
COc1ccccc1NS(=O)(=O)c1ccc(O)c(C(=O)OCc2cccc([N+](=O)[O-])c2)c1 | – | – | – | -9.18 | -8.83 | – | – | 28.5% | 99.0 | –
CCN(CC)S(=O)(=O)c1ccc(N2CCOCC2)c(NC(=O)C23CC4CC(CC(Cl)(C4)C2)C3)c1 | – | – | – | – | – | – | – | – | · | ·
CC1(C)Cc2ccccc2C(N/N=C/c2ccc(Cl)cc2)=N1 | – | – | – | – | – | – | – | – | · | ·
